Sampled rows, rich in hits. Any-hit rate of the full collection: about 5.3%.
Vaccinia Venus = inhibitors of vaccinia virus (Venus reporter); Vaccinia virus Venus reporter expression, fluorescence; Potency, µM (series often up to 36.5 µM), most hits filed as inhibitors; 0.46% of 330,000 active; AID 720580; calls by dose curve; tested in A549 cells; note: nearly all actives have a fitted effect of over 30% in size
Vaccinia mCherry = vaccinia inhibition (mCherry reporter) | Vaccinia virus mCherry reporter infection, fluorescence | Potency, µM (top dose mostly 36.5 µM), most hits filed as inhibitors | 0.63% of 310,000 active; calls by dose curve; tested in A549 cells; note: nearly all actives have a fitted effect of over 35% in size
HCV inhibitor = HCV inhibition | Potency, µM (doses to about 41.8 µM), most hits filed as inhibitors | 3.4% of 340,000 active | Huh7.5.1 HCVcc-Cre infection, luciferase reporter, 44 h; active = well fitted inhibition curve with a large enough effect; inconclusive = small, poorly fitted or top-dose-only effect, or another doubt; inactive = no such curve, though single readings can be large or run the other way
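Infectious HCVcc-Cre (~0.5 moi) was added to cells just after compound, with cells seeded 4 h earlier at 1,000 per well. Luciferase activity after 44 h culture reported infection; substrate was incubated 15 min at room temperature before reading.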
MARV entry inh = inhibitors of Marburg virus binding or cell entry | Marburg virus pseudotyped entry inhibition, cell reporter | Potency, µM (doses to about 37.8 µM), actives largely listed as inhibitors | 1.8% of 300,000 active | AID 540276; calls by dose curve; tested in HEK293 cells
FMDV inh = foot and mouth disease virus antiviral activity; FMDV antiviral cell-based qHTS; Potency, µM (highest dose often 57.9 µM), hits mostly inhibitors; 1.2% of 410,000 active; calls by dose curve; tested in HEK293T cells; note: read-out not given here; nearly all actives have a fitted effect of over 45% in size
LASV entry inh = inhibitors of Lassa virus binding or cell entry; Lassa virus pseudotype entry inhibition, cell reporter; Potency, µM (titrated, usually from 37.9 µM), actives largely listed as inhibitors; 1.2% of 300,000 active; AID 540256; calls by dose curve; tested in HEK293 cells; note: nearly all actives have a fitted effect of over 50% in size
Large screens that a line does not name were inactive.

CCc1nn(C(C)C(=O)NCc2ccc(Cl)cc2)c(=O)c2cc3occc3n12 (centres undefined)	HCV inhibitor inconclusive, LASV entry inh inconclusive
Cc1cc2c(C)nc3ccccc3c2o1	HCV inhibitor 11µM (no result: Vaccinia mCherry)
Cc1ccc(C)c(OCC(O)CN2C(C)CCCC2C)c1 (centres undefined)	HCV inhibitor 13µM, MARV entry inh inconclusive, LASV entry inh inconclusive
CC(NC(=O)c1ccco1)c1nc(-c2ccc(C(C)(C)C)cc2)no1 (centres undefined)	HCV inhibitor 16µM, MARV entry inh inconclusive
Cc1ccc(CC(=O)Nc2ccncc2)cc1	HCV inhibitor 13µM, FMDV inh inconclusive (no result: Vaccinia Venus, Vaccinia mCherry, MARV entry inh, LASV entry inh)
CC(=NNC(=S)Nc1cccc(C)c1)c1ccccn1	Vaccinia Venus inconclusive, Vaccinia mCherry 2µM, HCV inhibitor 10µM, MARV entry inh inconclusive, LASV entry inh inconclusive
CN(Cc1ccccc1)C(=O)c1cccc(NC(=O)Cc2ccc(NC(=O)C3CCN(S(=O)(=O)c4cccc([N+](=O)[O-])c4)CC3)cc2)c1	HCV inhibitor 8.9µM (no result: MARV entry inh, LASV entry inh)
Cc1oc(-c2ccccc2F)nc1CSCC(=O)NCc1ccccc1	none (no result: HCV inhibitor)
COc1ccc(C(NCC(=O)NC(C)c2ccc(Cl)cc2)c2ccccc2)cc1 (centres undefined)	HCV inhibitor 11µM (no result: Vaccinia Venus, Vaccinia mCherry, MARV entry inh, LASV entry inh)
CCOc1ccccc1CN1CCC(CO)(CCOc2ccccc2)CC1	none
CCCCCCCCCCC[N+](C)(C)CC/C=C1/c2ccccc2Sc2ccc(Cl)cc21	Vaccinia Venus 11µM, Vaccinia mCherry inconclusive, FMDV inh inconclusive (no result: MARV entry inh, LASV entry inh)
CCCC[C@@H]1C=C(C(=O)O)[C@H](c2ccc(CC)cc2)N1S(=O)(=O)c1ccc(C)cc1	HCV inhibitor 0.56µM (no result: MARV entry inh, LASV entry inh)
COc1ccc(S(=O)(=O)Nc2cc(C(C)C)c(O)cc2C)cc1	HCV inhibitor inconclusive
COc1ccc(-c2cc3nc(-c4ccc(Br)cc4)cc(C(F)(F)F)n3n2)cc1	none (no result: HCV inhibitor)
O=S(Cc1ccc(Br)cc1)Cc1nnc(SCc2c(Cl)cccc2Cl)n1-c1ccccc1 (centres undefined)	Vaccinia Venus inconclusive, Vaccinia mCherry inconclusive, HCV inhibitor inconclusive, MARV entry inh inconclusive, FMDV inh 28µM, LASV entry inh inconclusive
CCOC(=O)c1c(O)c2cc(Cl)ccc2n(CC)c1=O	Vaccinia mCherry inconclusive
O=[N+]([O-])c1cc(Cl)cc(/C=N/Nc2nc3ccccc3s2)c1O	HCV inhibitor 11µM, MARV entry inh inconclusive, LASV entry inh inconclusive
CCOc1ccc2nc(SCC(=O)N3CCCCCC3)c(C#N)cc2c1	Vaccinia mCherry inconclusive, HCV inhibitor 7.9µM, MARV entry inh inconclusive
CCc1nn(C(C)C(=O)NCc2cccc(Cl)c2)c(=O)c2cc3occc3n12 (centres undefined)	HCV inhibitor 8.9µM (no result: Vaccinia Venus, Vaccinia mCherry, MARV entry inh, LASV entry inh)
Cc1cc(N2CCN(C(=O)c3ccco3)CC2)nc(-c2ccccc2)n1	HCV inhibitor inconclusive, MARV entry inh inconclusive, LASV entry inh 11µM
CCN(CC)CC(C)CNC(=O)c1cc(-c2ccc(Br)s2)nc2ccccc12 (centres undefined)	Vaccinia Venus inconclusive, Vaccinia mCherry inconclusive, MARV entry inh inconclusive (no result: HCV inhibitor)
CCC(C)CN1C(=O)NC(CCc2ccccc2)C(C(C)=O)=C1C (centres undefined)	none (no result: Vaccinia Venus, Vaccinia mCherry, HCV inhibitor, FMDV inh, LASV entry inh)
CCN(CC)CCCNC(=O)c1ccc2c(c1)sc1nc(-c3ccc(C)cc3)cn12	Vaccinia Venus inconclusive, Vaccinia mCherry inconclusive (no result: HCV inhibitor, MARV entry inh)
Cc1ccc2c(c1)N(C(=O)CSc1nncn1C)C(C)(C)c1ssc(=S)c1-2	Vaccinia Venus inconclusive, HCV inhibitor 10µM, MARV entry inh inconclusive, LASV entry inh inconclusive (no result: Vaccinia mCherry)
Cc1c(C)c2cc(Cl)c(O)c(CN3CCC[C@@H](C)C3)c2oc1=O	none (no result: Vaccinia Venus, Vaccinia mCherry, HCV inhibitor, FMDV inh, LASV entry inh)
CCc1ccc(S(=O)(=O)/N=C2\C=C(NS(=O)(=O)c3ccccc3)C(=O)c3ccccc32)cc1	none (no result: Vaccinia Venus, Vaccinia mCherry, MARV entry inh, LASV entry inh)
COc1ccc(N2CC(C(=O)N/N=C/c3c[nH]c4ccccc34)CC2=O)cc1 (centres undefined)	none
C=CCOC(=O)N[C@H](c1ccccc1)[C@H](C)C=CCC(=O)OC	none (no result: Vaccinia Venus, Vaccinia mCherry, HCV inhibitor, FMDV inh, LASV entry inh)
Cc1cnc(-n2ncc(C(=O)N(C)CCc3ccccn3)c2-c2cccs2)nc1-c1ccc(F)cc1	none (no result: HCV inhibitor, MARV entry inh, LASV entry inh)
O=C(c1cccc(Cl)c1)N(Cc1cccc(F)c1)C1CCS(=O)(=O)C1 (centres undefined)	none (no result: HCV inhibitor)
CCc1ccccc1N(C(=O)CNC(=O)c1ccco1)C(C(=O)NC1CCCC1)c1cccnc1 (centres undefined)	HCV inhibitor inconclusive
COc1ccc(OC)c(Nc2nc(NCc3ccco3)c3ccccc3n2)c1	HCV inhibitor 11µM, MARV entry inh 13µM, FMDV inh inconclusive
N#CC1c2ccccc2C=CN1C(=O)N(c1ccccc1)c1ccccc1 (centres undefined)	Vaccinia mCherry inconclusive, HCV inhibitor inconclusive, MARV entry inh inconclusive, FMDV inh 32µM, LASV entry inh inconclusive
Cc1ccc(C2CC(c3ccccc3)=NN2C(=S)Nc2ccccc2)o1 (centres undefined)	Vaccinia Venus inconclusive, HCV inhibitor inconclusive, MARV entry inh inconclusive, LASV entry inh 4µM (no result: Vaccinia mCherry)
CCOc1ccc(C(NC(C)=O)c2cc(Cl)c3cccnc3c2O)cc1 (centres undefined)	Vaccinia Venus inconclusive, Vaccinia mCherry 5µM (no result: HCV inhibitor, MARV entry inh, FMDV inh, LASV entry inh)
O=C1Nc2ccccc2[C@@]12O[C@H](COc1ccccc1)CC1=C2CCC1	none (no result: Vaccinia Venus, Vaccinia mCherry, HCV inhibitor, FMDV inh, LASV entry inh)
COc1cc(-c2nc3cccc(C)n3c2Nc2ccc3c(c2)OCCO3)ccc1O	none (no result: HCV inhibitor)
C/C(=C\c1ccco1)CN1CCOc2ccc(CN3CCC(Oc4cccnc4)CC3)cc2C1	none (no result: HCV inhibitor, MARV entry inh, LASV entry inh)
COc1ccc2nc(SCC(C)=O)c(C#N)cc2c1	HCV inhibitor inconclusive, MARV entry inh inconclusive, LASV entry inh 5.6µM
Cc1ccc(CNc2ccc([N+](=O)[O-])cc2C(N)=O)cc1	Vaccinia mCherry inconclusive, HCV inhibitor inconclusive (no result: MARV entry inh, LASV entry inh)

Screening data as filed in PubChem.
